The inhibition is the drop in the measured response relative to a control, in per cent.

Each structure is given as a SMILES string. Among all 290,000 compounds or so, about 27,000 (9.3%) were called active. The list comes from a sample in which actives are over-represented; it also holds similar structures and randomly drawn compounds. Values without a mark were called inactive. No stated cut-off is given here; in the data, active means inhibition mostly above about 28% (no sharp cut-off); inactive means mostly below about 43%.

The assay in a line: A qHTS for Small Molecule Inhibitors of Shiga Toxin. Further: 0% is about no effect. The conditions noted are these: Vero cells, Shiga toxin protein synthesis inhibition reporter; at 38.7 µM, hits give high values. (In general: Quantitative high-throughput screening tests each substance at several concentrations.)
On to `CCN(CC)CCCNC(=O)CCn1nc(-c2ccc(Cl)cc2)ccc1=O`, for which the inhibition was -2.08%.

Take `CCC(C)NC(=O)C1c2ccccc2C(=O)N1Cc1ccccc1` (stereo not drawn): the inhibition was -8.49%.

Consider `N#Cc1c(NC(=O)CCCl)sc2c1CCCCC2`, for which the inhibition was 25%.

Consider `COc1nnc(-c2ccc(C)c(S(=O)(=O)N(C)C)c2)c2ccccc12`, for which the inhibition is 22.7%.

In the case of `CCN(CC)CCCNC(=O)c1cc(-c2cccc(Cl)c2)on1`, the inhibition is -7.26%.

Turning to `CC(=O)c1ccc(S(=O)(=O)N2CCC3(CC2)OCCO3)cc1`, the inhibition is -3.96%.

`O=C(N/N=C/c1ccco1)c1csc2c1CCCC2`: the inhibition is 122% (active).

Consider `Cc1nc(NC(=O)c2ccc3c(c2)OCCO3)ccc1Br`, for which the inhibition is 90.6% (active).

`COCCn1cnc2c1c(=O)n(Cc1ccc(Br)cc1)c(=O)n2Cc1ccccc1`: the inhibition was 15.6%.

In the case of `O=C1c2cccc3cccc(c23)C(=O)N1c1cccc(O)c1`, the inhibition is -6.01%.

Take `O=C(CCC1CCCN(C(=O)Cc2ccc(F)cc2)C1)N1CCN(c2ccccn2)CC1` (stereo not drawn): the inhibition is -2.14%.

`Cc1ccnc(NC(=O)c2ccoc2C)c1`: the inhibition is 62.3% (active).

On to `COC(=O)[C@H](Cc1ccccc1)NC(=O)N1CC(C)OC(C)C1` (stereo partly drawn), for which the inhibition was -8.27%.

`Cc1ccc(CNC(=O)C(=O)c2cn(CC(=O)N3CCOCC3)c3ccccc23)cc1`: the inhibition was 79.4% (active).

As to `O=C(Nc1ccn(Cc2ccccc2)n1)c1n[nH]c([N+](=O)[O-])c1Cl`, the inhibition is 16.1%.

Regarding `Cc1cc(OCC(=O)N2CCN(c3ncccn3)CC2)ccc1Cl`, the inhibition is -7.52%.

On to `COC(=O)c1cn(C(=O)c2ccc(Cl)cc2)c2ccccc12`, for which the inhibition was 10.5%.

In the case of `C=CCn1c(=O)c(C(=O)NCc2ccc3c(c2)OCO3)c(O)c2ccccc21`, the inhibition was -10.5%.

With `O=C(Nc1nc(-c2ccncc2)cs1)C1COc2ccccc2O1` (stereo not drawn), the inhibition is -4.34%.

Regarding `O=C1CSc2ccc(S(=O)(=O)NCc3ccccc3)cc2N1`, the inhibition is -7.81%.

In the case of `COc1ccccc1N(CC(=O)NC1CCCC1)C(=O)C1(C)CC(=O)N=C2C=CC(C)=CN21` (stereo not drawn), the inhibition is -13.3%.

Turning to `CCCC(=O)N1CCN(c2nnc(-c3ccc(C)cc3)c3ccccc23)CC1`, the inhibition was -11.9%.

Consider `Brc1ccccc1C1Nc2cccc3cccc(c23)N1`, for which the inhibition was -2.7%.

Turning to `Cc1ccc(CNCc2ccc3c(c2)OCO3)c(C)c1`, the inhibition is -7.85%.

Turning to `O=C(NCc1ccncc1)C1CCCN(S(=O)(=O)c2ccc(Br)cc2)C1` (stereo not drawn), the inhibition was -9.96%.

As for `O=C(NCc1ccc(Cl)cc1)C1CCN(S(=O)(=O)c2cccs2)CC1`, the inhibition was 4.43%.

In the case of `CS(=O)(=O)N1CCN(C(=O)Cc2ccccc2)CC1`, the inhibition is 8.45%.

`Cc1ccc(NC(=O)C2CC(c3ccc(F)cc3)=NO2)cc1` (stereo not drawn): the inhibition is -22.6%.

`CC(C)Nc1nnc(SCC(=O)/C=C2\N(C)c3ccccc3C2(C)C)s1`: the inhibition was 13.3%.

For the compound `COc1cc(OC)cc(C(=O)NCCSCc2ccc(Cl)cc2)c1`, the inhibition was -9.78%.

Take `O=S(=O)(c1ccccc1)N1CN(Cc2ccc(F)cc2)c2nc3ccccc3nc21`: the inhibition is 45.9% (active).

As for `O=C(Nc1ccccc1Cl)NC1(C(=O)N2CCOCC2)CCCCC1`, the inhibition was 3.21%.

`CC(NC(=O)COc1ccc(-c2ccccc2)cc1)C1CCCO1` (stereo not drawn): the inhibition is 12%.

As for `Cn1c(=O)c2ccccc2n(CC(=O)Nc2ccc3c(c2)OCCO3)c1=O`, the inhibition is -7.05%.

With `Cc1cc(SCC(=O)c2ccccc2)nc(SCC(=O)c2ccccc2)n1`, the inhibition was 51.3%.

In the case of `CCN1C(=O)/C(=C2\SC(N3CCCCC3)=NC2=O)c2ccccc21`, the inhibition was 52.1% (active).

Take `CC1=Nn2c(nnc2-c2ccccc2)SC1`: the inhibition was -3.08%.

For the compound `NC(=O)C1CCN(C(=O)c2ccc3c(=O)n(Cc4cccc(Br)c4)c(=S)[nH]c3c2)CC1`, the inhibition is 0.712%.

Regarding `COC(=O)c1ccc(CSc2nncn2C)cc1`, the inhibition was 177% (active).

As to `Cc1nn(CC(=O)N2CCCCC2)c(=O)c2nn(-c3ccccc3)c(C)c12`, the inhibition was -2.2%.

For `CCCOc1ccc(N/C=C/C(=O)C(C)(C)C)cc1`, the inhibition is 49% (active).

`NC(=O)C1CCN(C(=O)COc2cccc3cccnc23)CC1`: the inhibition was 33.9%.

`COc1ccc(C(=O)COC(=O)Cn2cnc3c2c(=O)n(C)c(=O)n3C)c(OC)c1`: the inhibition is -5.14%.

In the case of `O=C(Nc1ccc(Cl)cn1)c1cnn2cccnc12`, the inhibition is 85.1% (active).

With `COc1ccc(C2=NS(=O)(=O)N(C)C(C(=O)NC(C)c3ccccc3)=C2)cc1` (stereo not drawn), the inhibition is 10.4%.

For `CCCCC(CCC(=O)Nc1ccc(C(=O)OCC)cc1)C(=O)O` (stereo not drawn), the inhibition was -3.77%.

As to `Cc1noc(C)c1CCC(=O)O`, the inhibition was 17.5%.

Regarding `CCCOc1ccc(Cn2ccnc2)cc1[N+](=O)[O-]`, the inhibition was -8.54%.

Turning to `CC(C)C[C@@H](CO)N1CCN(Cc2ccc(O)cc2)CCC1=O`, the inhibition was 7.05%.

For `CCc1cccc(NC(=O)CCCN2C(=O)C(c3ccccc3)Oc3cccnc32)c1` (stereo not drawn), the inhibition was -2.72%.

For the compound `O=C(/C=C/c1ccco1)Nc1cccc(-c2nc3ccccc3[nH]2)c1`, the inhibition was 157% (active).

For the compound `COc1cc(OC)c(S(=O)(=O)Nc2ccccc2C(=O)O)cc1S(=O)(=O)Nc1ccccc1C(=O)O`, the inhibition was 7.19%.

As for `Cc1ccc(NC(=O)Cc2nnc(SCC(=O)Nc3nncs3)n2C)cc1`, the inhibition was -6.25%.

Consider `C=C(C)COc1ccc(-c2ncncc2-c2ccc(OC)cc2)c(O)c1`, for which the inhibition was -1.7%.

For `Cc1ccnc(NC(=O)c2ccc(NC(=O)c3ccco3)cc2)c1`, the inhibition is 64.6% (active).

Take `COc1ccc(-c2nc3n(c2Br)CCC3)cc1`: the inhibition is 87.2% (active).

For `CC12CCC(C(=O)N(NC(=O)c3ccccc3O)C1=O)C2(C)C` (stereo not drawn), the inhibition is 10.2%.

In the case of `COc1ccccc1N1CCN(C(=O)CSc2ncnc3c2cnn3-c2ccc(C)c(C)c2)CC1`, the inhibition was 66.7% (active).

Regarding `CN1CCN(Cc2c(C(=O)N3CCc4ccccc4C3)nc3ccc(Cl)cn23)CC1`, the inhibition is -6.16%.

In the case of `Cc1nc2ccc(C(=O)N(C)CC3CCCN(CCc4ccc(Cl)cc4)C3)cc2[nH]1` (stereo not drawn), the inhibition is -8.28%.

Consider `O=C(Cc1cccc2ccccc12)Nc1ccc2oc(-c3ccccc3)nc2c1`, for which the inhibition was 74.8% (active).

For the compound `O=C(NCC1CCCO1)c1cc(-c2ccccc2)nc2ccccc12` (stereo not drawn), the inhibition is 15%.

For the compound `O=C(NC1CCCCCCC1)c1cccs1`, the inhibition is 88.4% (active).

In the case of `Cc1cc(=O)[nH]c(SCC(=O)N2c3ccccc3CC2C)n1` (stereo not drawn), the inhibition was -7.96%.

In the case of `CCOc1ccc(-c2noc(CCC(=O)NC3CCCC3)n2)cc1OC`, the inhibition is -7.65%.

`O=C(/C=C/c1ccccc1[N+](=O)[O-])OC1CCCCC1=O` (stereo not drawn): the inhibition is -5.74%.

With `CCOc1ccc(NC(=O)COc2ccc(S(=O)(=O)N3CCCC3)cc2)cc1`, the inhibition was 22.6%.

For `O=C(CSc1nc2ccccc2o1)N1c2ccccc2Sc2ccc(Cl)cc21`, the inhibition is -8.96%.

Take `O=S1(=O)CCOC[C@H](CC2CCCCC2)N1Cc1ccc(F)cc1`: the inhibition is 19.8% (active).

Turning to `C=CCOC(=O)C(=C)C`, the inhibition is -5.85%.

On to `O=C(Nc1ccc(S(=O)(=O)N2CCCCCC2)cc1)c1c(F)cccc1F`, for which the inhibition was 22.1%.

Take `CN1CCCC(OC(=O)COc2ccc(Br)cc2)C1` (stereo not drawn): the inhibition is -12%.

With `COC(=O)c1cc(C(=O)NC(C)C2CC3CCC2C3)cc([N+](=O)[O-])c1` (stereo not drawn), the inhibition was -13%.

Take `O=C1CCC/C(=N\NC(=O)NC2CCCCC2)C1`: the inhibition is -0.774%.

`CC(=O)CCC(=O)c1ccc2ccccc2c1`: the inhibition is 52.7% (active).

As to `Cc1ccc(-c2cc(N)on2)cc1`, the inhibition was 108% (active).

Turning to `O=C(O)C1CCCCC1C(=O)N1CCN(S(=O)(=O)c2ccc(F)cc2)CC1` (stereo not drawn), the inhibition is -21.1%.

As for `CC(=NCc1ccco1)C1=C(O)c2ccccc2C1=O`, the inhibition was 31.2%.

`Cc1cc(=O)n2nc(N3CCC(C(=O)Nc4c(F)c(F)c(F)c(F)c4F)CC3)sc2n1`: the inhibition is -3.72%.

For `COCC(=O)N1CCCC(C(=O)c2ccc(C(F)(F)F)cc2)C1` (stereo not drawn), the inhibition is -8.8%.

For the compound `C=CCOc1cccc(CNCc2cccnc2)c1`, the inhibition was 29%.

`O=C(O)CN1c2cccc3cccc(c23)S1(=O)=O`: the inhibition is -1.09%.

Consider `Cc1ccc(S(=O)(=O)N2CC(C)N(S(C)(=O)=O)C2)cc1` (stereo not drawn), for which the inhibition is -4.24%.

Take `COc1ccc(OC)c(Nc2nc(-c3ccc(O)c(O)c3)cs2)c1`: the inhibition was 7.27%.

Consider `O/N=C(\C[n+]1ccccc1)c1ccc(Br)cc1`, for which the inhibition is 13.2%.

On to `Cc1nc2c(c(=O)n1Cc1ccco1)c1nc3ccccc3nc1n2Cc1ccccc1`, for which the inhibition is -14%.

`Cn1c(SCC(=O)N2CCCC2)nnc1-c1ccc2c(c1)OCO2`: the inhibition was 38.6%.

Consider `Cc1cc(OCC(=O)Nc2c(C)n(C)n(-c3ccccc3)c2=O)ccc1[N+](=O)[O-]`, for which the inhibition was -12.8%.

Take `COc1cccc(C(=O)NCCSc2ccc(Br)cc2)c1`: the inhibition was 0.537%.

`CC(C)Oc1ccc(/C=N/NC(=O)c2nnn(-c3nonc3N)c2CN(C)C2CCCCC2)cc1`: the inhibition was -5.14%.

Regarding `CCC(NC(=O)c1cc(COc2ccc(F)c(F)c2)on1)c1ccncc1` (stereo not drawn), the inhibition was 52.5% (active).

For the compound `Cc1ccc(CCNC(=O)c2ccc3nc4ccccc4c(=O)n3c2)cc1`, the inhibition was 5.74%.

As for `CSc1ncccc1C(=O)NCc1ccccc1Cl`, the inhibition was -6.54%.

Values taken from PubChem BioAssay AID2315 (National Center for Advancing Translational Sciences (NCATS), 2010).
